Screens from PubChem BioAssay.
The list is not random: actives were taken first. Their share in the collection is about 0.93%.
HIF act – HIF pathway transcriptional activation. 0.32% of 300,000 active. U2OS HRE-luciferase reporter, luminescence; normalized: DMSO 0%, desferrioxamine 100%. activation, % at 7.5 µM (by protocol);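 active = mean activation of at least 10% of the iron chelator positive control signal, with at least half of replicates also reaching 10%; inconclusive = mean and replicate majority disagree about reaching 10%; inactive = mean and most replicates under 10%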
697 NFkB inh – inhibitors of the PMA/ionomycin-induced NF-kB reporter in 697 B cells; 697 B-cell NF-kB luciferase reporter, 16 h; inhibition, % at 4 µM; AID 435022; 0.33% of 330,000 active; in the data active = inhibition above about 35%
Jurkat NFkB inh – inhibitors of the PMA/ionomycin-induced NF-kB reporter in Jurkat cells; PMA/ionomycin-induced NF-kB luciferase reporter, luminescence; inhibition, % at 4 µM; 0.53% of 330,000 active; AID 435003; in the data active = inhibition above about 50%
F508del corr – CFTR F508del correction in bronchial cells; CFBE cells, YFP halide quenching; stimulated with forskolin plus potentiator P3; % fluorescence drop versus neutral controls; activity (quench increase), % at 7.58 µM; 0.36% of 350,000 active;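 active = mean added fluorescence quench of at least 8% versus neutral control, with both replicates also reaching 8%; inconclusive = only one of the mean or replicate conditions met; inactive = mean below 8% and not both replicates reaching 8%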;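 note: cells transiently co-express mutant CFTR-F508del with the halide-sensitive YFP; corrector assay measuring rescue of mutant channel to the surface after 24 h compound exposure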
Jurkat NFkB conf – lowers PMA/ionomycin-induced NF-kB signal in Jurkat cells | inhibition, % at 4 µM | 27% of 2,700 active | AID 435020 | shares compounds with Jurkat NFkB inh | Jurkat NF-kB luciferase, 16 h;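 active = inhibition reaching about 45% at 4 µM in either replicate, limit read from the data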;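 note: plate controls were PMA/ionomycin stimulated DMSO wells for no effect and unstimulated DMSO wells for full effect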
An asterisk follows results filed as active; ? = inconclusive; · = no result given.

SMILES	HIF act	697 NFkB inh	Jurkat NFkB inh	F508del corr	Jurkat NFkB conf
C[C@@H]1CCCCO[C@@H](CN(C)Cc2ccc3c(c2)OCO3)[C@@H](C)CN([C@H](C)CO)C(=O)c2cc(NC(=O)CCCCCC(=O)Nc3ccccc3N)ccc2O1	·	·	·	2	·
C(=N\Nc1ccccn1)/c1ccc2c(c1)OCCO2	1	-213	-172	-1	-106
COc1ccc(N(C)C2=NS(=O)(=O)c3ccccc32)cc1	2	-73	56*	·	39
O=[N+]([O-])c1ccc(Sc2ccc(Cl)c(Cl)c2)nc1	0	5	79*	·	39
CC(=O)c1cccc(Nc2nc(-c3ccccc3)cs2)c1	5	-222	-265	-3	-103
CCCOc1ccc(/C=N/Nc2ccccn2)cc1OC	6	-120	-172	-3	-29
COc1ccc(S(=O)(=O)N2CCCC2CNC(=O)C(=O)NCCc2ccccc2)cc1 (stereo not drawn)	3	-32	54*	0	29
CCOc1ccc2nc(N3CCCCCC3)sc2c1	1	-236	-234	-4	-148
NCCCNc1nc(N)c([N+](=O)[O-])c(NC2CCCCC2)n1	-13	-66	91*	3	20
O=C(/C=C/Nc1ccc(F)cc1)c1ccc(Br)cc1	2	-164	-163	1	15
C[C@H](CO)N1C[C@H](C)[C@H](CN(C)S(=O)(=O)c2ccc(Cl)cc2)Oc2ccc(NC(=O)Nc3ccc(F)cc3)cc2C1=O	·	·	·	-1	·
CCc1cccc2c(C(=O)CN3C(=O)NC4(CCCCCC4)C3=O)c[nH]c12	·	-15	94*	2	16
CO[C@@H]1CN(C)C(=O)c2cc(NC(=O)c3cccc(F)c3)ccc2OC[C@@H](C)N(C(C)=O)C[C@H]1C	·	·	·	-1	·
O=C(Nc1ccccc1)c1cc2ccc3ccccc3c2s1	4	12	-151	2	-65
COCC(=O)N(C)C[C@@H]1Oc2ncc(C#Cc3ccc(F)cc3)cc2C(=O)N([C@@H](C)CO)C[C@@H]1C	·	·	·	-3	·
Cc1cc(C)nc(NC(=O)c2cc3ccccc3o2)n1	0	17	-1	-1	·
Cc1cc2occ(CC(=O)Nc3nnc(C4CC4)s3)c2cc1C	·	-10	-3	·	·
CC1CC(C)CN(S(=O)(=O)c2ccc(NC(=O)c3ccc(=O)[nH]c3)cc2)C1 (stereo not drawn)	·	-36	54*	-1	49*
COc1ccc(Nc2nc(N)c(C(=O)c3ccc(OC)cc3)s2)cc1	4	-61	50	6	14
COc1ccc(N/C=C\C(=O)c2ccc3ccccc3c2)cc1	1	-141	-115	1	·
CCCCS(=O)(=O)/C=C\C=C/S(=O)(=O)CCCC	-4	-131	90*	·	63*
Cc1cc(N2CCN(Cc3cn(C)nc3-c3ccccc3F)CC2)cc(C)n1	0	-24	69*	?	-8
O=S(=O)(/N=C(/Nc1nc2ccccc2s1)c1ccccc1)c1ccccc1	·	-219	-167	2	-107
CCn1c(=O)cc(OCC(=O)NCc2ccco2)c2ccccc21	0	7	10	·	·
COc1ccc(C(=O)N(Cc2ccccc2)Cc2cc3cc4c(cc3[nH]c2=O)OCCO4)cc1	1	-32	55*	·	12
SMILES	HIF act	697 NFkB inh	Jurkat NFkB inh	F508del corr	Jurkat NFkB conf
CCc1ccccc1N(C)S(=O)(=O)c1ccc(-c2cc(C)no2)s1	-1	-69	55*	8.2*	28
COC(=O)C1C(=O)c2c([nH]c(C(=O)OC3CCCC3C)c2C)CC1C (stereo not drawn)	3	-161	-180	2	-112
COc1cccc2sc3ccc(C#CC4(O)CCCCC4)cc3c(=O)c12	4	-117	-194	5	-47
COc1ccc(CN(C)C[C@H]2Oc3ccc(NS(=O)(=O)c4ccc(F)cc4)cc3CC(=O)N([C@H](C)CO)C[C@@H]2C)cc1	·	·	·	-3	·
CCOC(=O)C1CCN(S(=O)(=O)c2cccc3nonc23)CC1	-1	10	-7	·	·
COc1cccc(NC(=O)C(=S)NC2CCCCC2)c1	0	-164	-220	-4	-91
CCCCCc1ccc(-c2cn(CCc3c[nH]c4ccccc34)nn2)cc1	-1	-64	56*	2	14
Nc1nc(-c2cc(-c3ccccc3)no2)cs1	2	-198	-92	-1	·
Clc1ccc(CSc2nncn2-c2ccc3c(c2)OCCO3)cc1	-1	-46	58*	11*	44
CCSc1nc(-c2ccc(OC)cc2)cc(-c2ccccc2)c1C#N	0	17	5	0	·
C/C=C/CN(C(=O)C#Cc1ccccc1)[C@H](CO[Si](C)(C)C(C)(C)C)c1ccccc1	·	·	·	3	·
CC(=O)N(C)C[C@@H]1Oc2cc(C#Cc3ccccc3)ccc2S(=O)(=O)N([C@@H](C)CO)C[C@@H]1C	·	·	·	2	·
CCOc1ccc2oc(C(=O)Nc3cc(C)ccn3)c(C)c2c1	0	-184	-164	-2	-72
O=C(Nc1ccc(Br)cc1)c1ccc2c(c1)OCO2	2	-238	-151	4	-123
CCOC(=O)c1sc2nc3c(cc2c1N)COC(C)(CC)C3 (stereo not drawn)	1	-192	-212	·	-110
CCC(=O)NC(c1ccc(OC)cc1)c1c(O)ccc2ccccc12 (stereo not drawn)	1	-3	47	3	·
Cc1noc(C)c1NC(=O)N(C)C[C@H]1Oc2c(NC(=O)c3ccc(-c4nccs4)cc3)cccc2C(=O)N([C@@H](C)CO)C[C@H]1C	·	·	·	-1	·
CC(C)(C)c1ccc(C(=O)Nc2ccc(F)cc2)s1	1	9	-184	0	-171
COC(=O)c1[nH]c2c(c1C)C(=O)CC(c1cccc(OC)c1)C2 (stereo not drawn)	-1	-54	62*	8.4*	56*
CN1CCN(S(=O)(=O)c2cccc(C(=O)Nc3cc(Cl)ccc3N3CCOCC3)c2)CC1	0	-17	-6	5	·
C[C@H](CO)N1C[C@H](C)[C@H](CN(C)S(=O)(=O)c2ccccc2)Oc2c(NC(=O)C3CCOCC3)cccc2C1=O	·	·	·	2	·
CCOc1ccccc1/C=N/NC(=O)c1c(C)nc2ccc(Br)cn12	-1	1	14	4	·
CSc1nnc2c3ccccc3n(Cc3ccccc3)c2n1	0	-13	-9	·	·
CC1(C)Cc2nc3sc4c(=O)n(CC(=O)NCc5ccco5)cnc4c3cc2CO1	3	-21	50*	·	4
O=c1[nH]c(/C=C2\C=Nc3ccccc32)c(O)n1Cc1ccccc1F	0	-18	84*	-4	10
COc1cccc(NC(=O)Nc2ccc3c(c2)OC[C@H](C)NC[C@H](C)[C@@H](OC)CN(C)C3=O)c1	·	·	·	-1	·
CCN(CC)c1ccc(/C=N/N=C(N)N)c(O)c1	1	16	77*	3	-6
COc1ccc(S(=O)(=O)N[C@@H]2CC[C@@H](CC(=O)N3CCc4ccccc4C3)O[C@@H]2CO)cc1	·	·	·	0	·
CC(C)(C)Nc1nc2cc([N+](=O)[O-])ccc2o1	1	5	-28	1	·
COc1cccc(-c2nc(-c3ccc(Br)o3)no2)c1	2	-250	-187	-1	-134
